The results in this text go back to PubChem BioAssay.

A short description of assay [1]: inhibitors of TNFa-induced NFkB p65 translocation, primary screen, imaging, HUVEC, MLSMR starter and 10KST1 sets (AID 438;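 active = inhibition above 20% together with a positive visual image hit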;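 also: compound added about 3h40 before a 20 min TNFalpha stimulation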;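 as to inhibition: signal is the nuclear over cytoplasmic p65 intensity ratio per well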). The conditions noted are these: HUVEC TNFa-induced p65 nuclear translocation; cell count: measured here: nuclei count (cytotoxicity indicator), at 2.08 µM; inhibition: at 2 µM, stronger effect = higher value, 0% TNFa-plus-vehicle, 100% no-TNFa wells.
Assay [2] is described as follows: reduction of polyQ htt aggregates in cells – imaging, exon1htt(103Q)mCFP cells, high-content imaging, primary screen (AID 483;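 active = visual image review flags a hit and inhibition of aggregation exceeds 20%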;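 also: compound exposure lasted 3 days before fixation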;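 as to nuclei count: percent of the per-plate median nuclei count of sample wells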). The settings on record: exon1htt(103Q)mCFP cell line, aggregate imaging, at 2 µM; inhibition of aggregation: stronger effect = higher value; nuclei count: measured here: cell count, toxicity.
Assay [3] can be described thus: endothelial E-selectin expression blockers – imaging, HUVEC, immunofluorescence, MLSMR starter and 10KST1 sets, primary screen (AID 487;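 active = visually confirmed hit in the image check and inhibition above 20%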;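 as to inhibition: signal is fraction of cell area covered by stained E-selectin grains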;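 as to nuclei count: 100% = median nuclei count of all wells on the same plate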). The conditions noted are these: HUVEC TNFalpha-induced E-selectin immunofluorescence imaging, at 2 µM; inhibition: stronger effect = higher value; nuclei count: measured here: cell number, toxicity.
In assay [4] the target is Voltage-gated potassium channel subunit beta-2 (Rattus norvegicus) (UniProt P62483). Nature of the assay: inhibitors of rat Kvbeta2 reductase activity – biochemical, NADPH fluorescence, primary screen (AID 622;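 active = fluorescence slope higher than the sample average by over 3 SD, cut at about -0.22 in these data, passing the limit was not always enough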;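 also: slope of raw intensity against log time taken from 70 to 1610 s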). The settings on record: recombinant KvBeta, 4-cyanobenzaldehyde reduction, at 10 µM, stronger effect = higher value.
Voltage-gated potassium channel subunit beta-2 (Rattus norvegicus), sequence (P62483 whole entry, looked up): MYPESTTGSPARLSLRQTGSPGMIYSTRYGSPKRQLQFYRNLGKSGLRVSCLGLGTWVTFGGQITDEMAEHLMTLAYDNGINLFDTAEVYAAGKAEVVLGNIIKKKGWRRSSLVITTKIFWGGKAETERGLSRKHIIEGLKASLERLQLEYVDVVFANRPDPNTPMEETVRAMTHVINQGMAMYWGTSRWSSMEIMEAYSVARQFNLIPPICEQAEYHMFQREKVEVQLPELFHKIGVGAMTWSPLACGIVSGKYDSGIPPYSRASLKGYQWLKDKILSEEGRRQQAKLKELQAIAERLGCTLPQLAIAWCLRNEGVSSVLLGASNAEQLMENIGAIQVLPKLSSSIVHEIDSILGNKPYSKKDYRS
The target is the same in assay [5]. Nature of the assay: enhancers of rat Kvbeta2 NADPH turnover – biochemical, NADPH fluorescence, primary screen (AID 623;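 active = NADPH fluorescence slope more negative than the mean of all samples by about 3 SD, 99.7% confidence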;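 also: fluorescence intensity change per second fitted from 20 to 320 s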). The settings on record: Recombinant KvBeta, NADPH fluorescence decrease slope, 10 min; at 10 µM; stronger effect = lower value.
The target in assay [6] is Alpha-2C adrenergic receptor (Homo sapiens) (UniProt P18825). Nature of the assay: compounds altering alpha2C-coupled GIRK flux – cell-based, HEK293 alpha2C/GIRK1/2, thallium flux, primary screen (AID 624).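 Also: slope of fluorescence ratio to pre-addition baseline per second over 15 to 24 s.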 The settings on record: thallium flux BTC fluorescence, at 10 µM, actives lie on both sides.
Alpha-2C adrenergic receptor (Homo sapiens), sequence (P18825 whole entry, looked up): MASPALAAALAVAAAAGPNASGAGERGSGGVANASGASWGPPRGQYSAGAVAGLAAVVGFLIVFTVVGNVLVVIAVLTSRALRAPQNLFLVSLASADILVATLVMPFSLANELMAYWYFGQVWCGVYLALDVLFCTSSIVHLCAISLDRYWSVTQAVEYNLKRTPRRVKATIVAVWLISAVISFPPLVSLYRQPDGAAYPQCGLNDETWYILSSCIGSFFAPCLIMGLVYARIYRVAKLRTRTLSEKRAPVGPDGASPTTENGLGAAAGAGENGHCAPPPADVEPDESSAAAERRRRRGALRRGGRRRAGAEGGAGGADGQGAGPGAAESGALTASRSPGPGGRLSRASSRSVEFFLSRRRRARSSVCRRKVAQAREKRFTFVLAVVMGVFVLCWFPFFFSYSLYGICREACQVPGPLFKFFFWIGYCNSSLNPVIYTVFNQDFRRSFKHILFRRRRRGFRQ
Assay [7] is described as follows: blockers of RIG-like receptor reporter activation – cell-based, Sendai virus stimulus, luciferase, 10K MLSCN set, TLR/RLR signaling modifier project, primary screen (AID 602276;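 active = inhibition at or above 50% at 10 µM; inactive = inhibition below 50%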;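 also: firefly luciferase from ISG56 promoter only with Renilla not read in this screen; 0% = Sendai virus plus DMSO and 100% = medium plus DMSO without virus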). The settings on record: HEK293 RL24 IRF3 luciferase reporter, at 10 µM, stronger effect = higher value.
Assay [8] in a line: TLR3 IRF3 reporter activation blockers – cell-based, poly I:C stimulus, luciferase, 10K MLSCN set, primary screen (AID 602277;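 active = inhibition of the reporter signal at or above 50%; inactive = inhibition below 50%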). The conditions noted are these: HEK293-TLR3 RL24 IRF3 luciferase reporter, at 10 µM, stronger effect = higher value.

The source made the active and inactive calls.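 The calls were made as follows, unless noted: active = fluorescence slope after compound addition differing from the mean of all screened samples at 99.7% confidence, in either direction; inactive = the rest.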

Consider `Cc1cc(C)nc(NC2=NCC(=O)N2c2ccccc2Br)n1`, for which, in assay [1], the cell count is 899. For the same compound, the inhibition in assay [1] was -1.7% (inactive); in assay [3], -29.3% (inactive); in assay [7] it was 17.3% (inactive); in assay [8], 40.3% (inactive). Also, the inhibition of aggregation in assay [2] is -2.1% (inactive). Besides, the values for the nuclei count in assay [2] and in assay [3] were 92.9% and 115%, respectively. For the same compound, the fluorescence slope in assay [4] was -0.4 (inactive). For the same compound, the NADPH fluorescence slope in assay [5] is 9.8e-06 (inactive). Moreover, in assay [6], the slope is 0.00564 (inactive).

As for `COc1cccc(-c2nnc(NC(=O)Cc3cccs3)s2)c1`, the cell count in assay [1] amounted to 710. Besides, the inhibition in assay [1] was -5% (inactive); in assay [3], 1.2% (inactive); in assay [7] it was 2.67% (inactive); in assay [8], -7.11% (inactive). Further, the inhibition of aggregation in assay [2] is 22% (inactive). Besides, the nuclei count in assay [2] worked out at 79.8%; in assay [3], 92%. In assay [4], the fluorescence slope was -0.452 (inactive). Further, the NADPH fluorescence slope in assay [5] is -3e-05 (inactive). Further, in assay [6], the slope is 0.00526 (inactive).

Regarding `Cc1cc(=O)[nH]c(SCc2nc3ncccn3c2Br)n1`, in assay [1], the cell count amounted to 636. Moreover, the inhibition in assay [1] is -2.4% (inactive); in assay [3], -32.2% (inactive); in assay [7], 8.84% (inactive); in assay [8], 23.4% (inactive). Besides, the inhibition of aggregation in assay [2] is -10.4% (inactive). For the same compound, the nuclei count in assay [2] turned out to be 76.5%; in assay [3], 107%. Besides, the fluorescence slope in assay [4] is -0.27 (inactive). Besides, in assay [5], the NADPH fluorescence slope is -6.4e-06 (inactive). The slope in assay [6] was 0.00645 (inactive).

For the compound `Cn1cnc2c1c(=O)n(Cc1cccc(Br)c1)c(=O)n2C`, in assay [1], the cell count worked out at 320. For the same compound, the inhibition is 1.4% (inactive) in assay [1], -17.1% (inactive) in assay [3], 14.2% (inactive) in assay [7] and 14.4% (inactive) in assay [8]. Moreover, the inhibition of aggregation in assay [2] was 9.8% (inactive). Moreover, the nuclei count in assay [2] was 113%; in assay [3] it was 122%. Besides, the fluorescence slope in assay [4] was -0.38 (inactive). Besides, the NADPH fluorescence slope in assay [5] was 8.1e-07 (inactive). In assay [6], the slope is 0.00734 (inactive).

For `Cc1ccc(NC(=O)C2CCCN(S(=O)(=O)c3cnc[nH]3)C2)cc1C` (centres undefined), the cell count in assay [1] worked out at 626. Besides, the inhibition was 1.6% (inactive) in assay [1], -102% (inactive) in assay [3], 20.9% (inactive) in assay [7] and 6.37% (inactive) in assay [8]. Moreover, in assay [2], the inhibition of aggregation was 11.8% (inactive). The results for the nuclei count in assay [2] and in assay [3] were 106% and 134%, respectively. Moreover, in assay [4], the fluorescence slope was -0.527 (inactive). The NADPH fluorescence slope in assay [5] is -2.9e-05 (inactive). For the same compound, the slope in assay [6] was 0.00769 (inactive).

In the case of `COc1ccccc1N1CCN(C(=O)C2CCCO2)CC1` (centres undefined), the cell count in assay [1] stood at 405. The inhibition is 2.5% (inactive) in assay [1], -14.4% (inactive) in assay [3], 11.6% (inactive) in assay [7] and 24.6% (inactive) in assay [8]. In addition, in assay [2], the inhibition of aggregation is -0.1% (inactive). Besides, the nuclei count in assay [2] was 124%; in assay [3] it was 102%. Moreover, in assay [4], the fluorescence slope was -0.442 (inactive). Also, the NADPH fluorescence slope in assay [5] is -8.7e-05 (inactive). Moreover, the slope in assay [6] was 0.0058 (inactive).

Consider `C=C(C)COc1ccc(-c2n[nH]c(C)c2-c2ccccc2)c(O)c1`, for which, in assay [1], the cell count stood at 456. The inhibition was -8% (inactive) in assay [1], 0.8% (inactive) in assay [3], -6.65% (inactive) in assay [7] and 11.2% (inactive) in assay [8]. In assay [2], the inhibition of aggregation was 3.7% (inactive). The nuclei count in assay [2] is 99.2%; in assay [3], 81.8%. In assay [4], the fluorescence slope was -0.46 (inactive). Moreover, in assay [5], the NADPH fluorescence slope is -3.2e-05 (inactive). Also, the slope in assay [6] was 0.00246 (inactive).

Consider `CN(C)c1cc(NC(=O)CN2CCOCC2)c2ccccc2n1`, for which the cell count in assay [1] amounted to 863. Besides, the inhibition in assay [1] was 1.2% (inactive); in assay [3] it was -75% (inactive); in assay [7], 9.32% (inactive); in assay [8], 46.3% (inactive). Moreover, in assay [2], the inhibition of aggregation was 6.6% (inactive). Moreover, the nuclei count came out at 101% in assay [2] and 131% in assay [3]. For the same compound, the fluorescence slope in assay [4] was -0.549 (inactive). Also, the NADPH fluorescence slope in assay [5] was -3.5e-05 (inactive). Further, the slope in assay [6] was 0.00612 (inactive).

Consider `CCOC(=O)c1cc2sc(C)cc2n1CC(=O)Nc1cccc(C)c1C`, for which the cell count in assay [1] was determined as 556. Besides, the inhibition in assay [1] is 7.5% (inactive); in assay [3] it was -44.9% (inactive); in assay [7] it was -2.4% (inactive); in assay [8] it was 12.7% (inactive). The inhibition of aggregation in assay [2] is 23.7% (inactive). The nuclei count in assay [2] stood at 109%; in assay [3], 116%. Also, the fluorescence slope in assay [4] was -0.342 (inactive). In assay [5], the NADPH fluorescence slope was -3.2e-05 (inactive). Also, the slope in assay [6] was 0.00758 (inactive).

For the compound `Cc1ccc(-n2ncc3c(=O)n(CC(=O)N4CCCc5ccccc54)cnc32)cc1C`, in assay [1], the cell count is 227. The inhibition in assay [1] was -2.8% (inactive); in assay [3], 9.3% (inactive); in assay [7], -13.9% (inactive); in assay [8], -13.7% (inactive). Besides, the inhibition of aggregation in assay [2] is 10.4% (inactive). Besides, the nuclei count in assay [2] was found to be 93.3%; in assay [3] it was 87.8%. For the same compound, the fluorescence slope in assay [4] was -0.346 (inactive). For the same compound, in assay [5], the NADPH fluorescence slope was -6.2e-05 (inactive). In addition, the slope in assay [6] is 0.00504 (inactive).

For `O=C(C1CCCCC1)N1CCC(c2nc3c(nnn3Cc3c(F)cccc3Cl)c(=O)[nH]2)CC1`, in assay [1], the cell count stood at 413. Also, the inhibition in assay [1] is -4.6% (inactive); in assay [3], -110% (inactive); in assay [7], 6.04% (inactive); in assay [8], 27% (inactive). In assay [2], the inhibition of aggregation was -15.9% (inactive). Besides, the nuclei count in assay [2] came to 116%; in assay [3], 249%. In assay [4], the fluorescence slope is -0.454 (inactive). In assay [5], the NADPH fluorescence slope is -0.000123 (inactive). The slope in assay [6] was 0.00666 (inactive).

On to `CCN1CCN(C(=O)C2CCN(C(=O)c3cc4sccc4n3CC)CC2)CC1`, for which the cell count in assay [1] turned out to be 642. The inhibition in assay [1] is -12.2% (inactive); in assay [3] it was -25.4% (inactive); in assay [7], 12.4% (inactive); in assay [8], 45.3% (inactive). Further, the inhibition of aggregation in assay [2] was 4.1% (inactive). In addition, the nuclei count in assay [2] is 85.3%; in assay [3] it was 115%. The fluorescence slope in assay [4] was -0.556 (inactive). For the same compound, the NADPH fluorescence slope in assay [5] is -4.1e-05 (inactive). In assay [6], the slope is 0.00649 (inactive).

For `CC1=C(C(=O)OC2CCCCC2)C(c2ccc(C)o2)C2=C(CC(C)(C)CC2=O)N1` (centres undefined), the cell count in assay [1] stood at 493. Further, the inhibition in assay [1] is -2.4% (inactive); in assay [3], -13.3% (inactive); in assay [7] it was 7.33% (inactive); in assay [8], 29.1% (inactive). The inhibition of aggregation in assay [2] was 3.3% (inactive). Also, the values for the nuclei count in assay [2] and in assay [3] were 122% and 112%, respectively. Further, the fluorescence slope in assay [4] is -0.25 (inactive). The NADPH fluorescence slope in assay [5] was -1.1e-05 (inactive). In assay [6], the slope was 0.0052 (inactive).

Take `C=CCN(C(=O)CNC(=O)c1ccco1)C(C(=O)NC1CCCCC1)c1ccccc1F` (centres undefined): the cell count in assay [1] came out at 398. The inhibition in assay [1] was -1.6% (inactive); in assay [3], 5.7% (inactive); in assay [7], -3.24% (inactive); in assay [8], 10.3% (inactive). In addition, the inhibition of aggregation in assay [2] is 18.6% (inactive). Also, the nuclei count was 106% in assay [2] and 101% in assay [3]. For the same compound, the fluorescence slope in assay [4] is -0.612 (inactive). In addition, the NADPH fluorescence slope in assay [5] is 1.7e-06 (inactive). The slope in assay [6] was 0.00581 (inactive).
